Reference: PubChem BioAssay (NCI)
This is part of a sample that, as a whole, favours compounds with a hit. Of some 83,000 tested, about 20% had one in any assay.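 Step 1: grow cells in 96-well plates. Step 2: add test compound at a single concentration. Step 3: incubate 48 h. Step 4: record percent growth.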 The source made the active and inactive calls. Rule for the calls: active = growth percent below 10; inactive = the rest.

Tests used:
Test in all cases: NCI-60 one-dose screen, 48 h (100 = growth as untreated, 0 = no growth, -100 = all killed)
Settings in all cases: 10 µM unless noted
RPMI-8226 leukemia = test system: RPMI-8226 leukemia
OVCAR-8 ovarian = test system: OVCAR-8 ovarian
OVCAR-5 ovarian = test system: OVCAR-5 ovarian
OVCAR-4 ovarian = test system: OVCAR-4 ovarian
SK-OV-3 ovarian = test system: SK-OV-3 ovarian
IGROV1 ovarian = test system: IGROV1 ovarian
OVCAR-3 ovarian = test system: OVCAR-3 ovarian
HS 578T breast = test system: HS 578T breast
NCI/ADR-RES ovarian = test system: NCI/ADR-RES ovarian
T-47D breast = test system: T-47D breast
BT-549 breast = test system: BT-549 breast
MDA-MB-435 melanoma = test system: MDA-MB-435 melanoma
SW-620 colon = test system: SW-620 colon
MCF7 breast = test system: MCF7 breast
HCT-116 colon = test system: HCT-116 colon
KM12 colon = test system: KM12 colon
HCC-2998 colon = test system: HCC-2998 colon

Measured: growth

COc1cc(-c2nn(-c3cccc(NC(=O)c4cccc(C(F)(F)F)c4)c3)cc2-c2ccncc2)ccc1Cl
inactive: OVCAR-8 ovarian 11.8% | OVCAR-5 ovarian 49.3% | OVCAR-4 ovarian 46.5% | IGROV1 ovarian 34% | T-47D breast 29% | BT-549 breast 26% | SW-620 colon 36% | KM12 colon 13.4%
active: RPMI-8226 leukemia -1.13% | SK-OV-3 ovarian 7.18% | OVCAR-3 ovarian -25.6% | HS 578T breast -5.69% | NCI/ADR-RES ovarian 2.75% | MDA-MB-435 melanoma -39.6% | MCF7 breast 3.58% | HCT-116 colon 8.15%

O=C(Nc1cccc(-n2cc(-c3ccncc3)c(-c3ccc(Cl)c(O)c3)n2)c1)Nc1ccc(Cl)c(C(F)(F)F)c1
inactive: OVCAR-5 ovarian 23.3% | IGROV1 ovarian 10.4%
active: RPMI-8226 leukemia -10.5% | OVCAR-8 ovarian -41.8% | OVCAR-4 ovarian -3.42% | SK-OV-3 ovarian 7.47% | OVCAR-3 ovarian -43% | HS 578T breast -7.39% | NCI/ADR-RES ovarian -16.9% | T-47D breast -7.12% | BT-549 breast 1.33% | MDA-MB-435 melanoma -31.3% | SW-620 colon -19.7% | MCF7 breast -16.6% | HCT-116 colon -51% | KM12 colon -27.3%

CC(C)NCCCNC1=C(Cl)C(=O)c2ccccc2C1=O
active: IGROV1 ovarian -51.3% | MDA-MB-435 melanoma -66% | SW-620 colon -30.7%
inactive: RPMI-8226 leukemia 68.4% | OVCAR-8 ovarian 56.9% | OVCAR-5 ovarian 138% | OVCAR-4 ovarian 84.1% | SK-OV-3 ovarian 107% | OVCAR-3 ovarian 40.8% | HS 578T breast 27.7% | NCI/ADR-RES ovarian 90.5% | T-47D breast 101% | BT-549 breast 99.8% | MCF7 breast 63.4% | HCT-116 colon 70.7% | KM12 colon 87.2%

Cc1ccc(S(=O)(=O)NCCNc2nccc(-c3c(-c4ccc(O)cc4)nc4sccn34)n2)cc1
inactive: RPMI-8226 leukemia 85.9% | OVCAR-8 ovarian 89.3% | OVCAR-5 ovarian 135% | OVCAR-4 ovarian 102% | SK-OV-3 ovarian 107% | IGROV1 ovarian 97.1% | OVCAR-3 ovarian 110% | HS 578T breast 106% | NCI/ADR-RES ovarian 97.8% | T-47D breast 85% | BT-549 breast 106% | MDA-MB-435 melanoma 86.4% | SW-620 colon 126% | MCF7 breast 93.7% | HCT-116 colon 100% | KM12 colon 100%

C=C1CCC[C@]2(C)CCC[C@H](C)[C@@H](OC(C)=O)[C@@H]3OC(=O)C(=C)[C@@H]3C[C@H]1O2
inactive: RPMI-8226 leukemia 54.8% | OVCAR-8 ovarian 61.5% | OVCAR-5 ovarian 101% | OVCAR-4 ovarian 61.2% | SK-OV-3 ovarian 85% | IGROV1 ovarian 81.8% | OVCAR-3 ovarian 47.9% | HS 578T breast 78% | NCI/ADR-RES ovarian 73.6% | T-47D breast 76.4% | BT-549 breast 48.1% | MDA-MB-435 melanoma 53.9% | SW-620 colon 80.8% | MCF7 breast 57.4% | HCT-116 colon 55.1% | KM12 colon 79.4%

CCOC(=O)c1cn2c3c(cc(C)cc3c1=O)C(=O)/C(=C/c1ccccc1)C2
inactive: RPMI-8226 leukemia 110% | OVCAR-8 ovarian 82.1% | OVCAR-5 ovarian 90% | OVCAR-4 ovarian 88.1% | SK-OV-3 ovarian 82.3% | IGROV1 ovarian 93.2% | OVCAR-3 ovarian 96.7% | HS 578T breast 103% | NCI/ADR-RES ovarian 93.9% | T-47D breast 81.7% | BT-549 breast 84.3% | MDA-MB-435 melanoma 107% | HCT-116 colon 86.4% | HCC-2998 colon 98.9% | KM12 colon 102%

Oc1ccc(Cl)cc1-c1cc(-c2ccc(F)cc2)n[nH]1
inactive: RPMI-8226 leukemia 28.2% | OVCAR-8 ovarian 73.4% | OVCAR-5 ovarian 83.6% | OVCAR-4 ovarian 25.3% | SK-OV-3 ovarian 74.8% | IGROV1 ovarian 40% | OVCAR-3 ovarian 49.8% | HS 578T breast 65.4% | NCI/ADR-RES ovarian 66.4% | T-47D breast 24.3% | BT-549 breast 84.7% | MDA-MB-435 melanoma 83% | SW-620 colon 75.5% | HCT-116 colon 51.5% | HCC-2998 colon 37.8% | KM12 colon 37%

COc1cc(-c2nc(-c3nc4ccc(Cl)cc4[nH]3)cc3c2[nH]c2ccccc23)cc(OC)c1OC
inactive: RPMI-8226 leukemia 45.2% | OVCAR-8 ovarian 48.4% | OVCAR-5 ovarian 93.3% | OVCAR-4 ovarian 59.9% | SK-OV-3 ovarian 103% | IGROV1 ovarian 52.6% | OVCAR-3 ovarian 82.8% | HS 578T breast 77.3% | NCI/ADR-RES ovarian 55.6% | T-47D breast 54.2% | BT-549 breast 70.8% | MDA-MB-435 melanoma 75.5% | SW-620 colon 96.2% | MCF7 breast 47.9% | HCT-116 colon 58.7% | HCC-2998 colon 68.7% | KM12 colon 71%

Fc1ccc(Nc2nc(NCCNc3ccnc4cc(Cl)ccc34)nc(N3CCOCC3)n2)cc1
active: HCC-2998 colon -51.2%
inactive: RPMI-8226 leukemia 33.6% | OVCAR-8 ovarian 74.7% | OVCAR-5 ovarian 105% | OVCAR-4 ovarian 61.1% | SK-OV-3 ovarian 91.6% | IGROV1 ovarian 75.5% | OVCAR-3 ovarian 85.1% | HS 578T breast 70.2% | NCI/ADR-RES ovarian 77.8% | BT-549 breast 81.9% | MDA-MB-435 melanoma 28.2% | SW-620 colon 47.1% | MCF7 breast 55% | HCT-116 colon 37.3% | KM12 colon 78.6%
